BRCA1 expr up: activators of BRCA1 expression | MCF7-BRCA1-FFLuc reporter, luminescence, 48 h; response scale: scaled: vehicle 0%, 10 µM genistein 100% | Potency, µM (top dose mostly 46.1 µM), inactives show at the top dose activation, hits mostly activators | 380,000 tested, 1.1% active; note: potency is the fitted concentration of half-maximal effect; nearly all actives have a fitted effect of over 80% in size
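Reporter cells (MCF7, BRCA1 promoter-firefly luciferase) received library compounds across a concentration series for 48 h. End-point luminescence was measured and concentration-effect curves derived after normalization.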
Nrf2 activator: activates Nrf2 signaling | Potency, µM (top dose mostly 46.1 µM), inactives show top-dose activation, usual class: activators | AREc32 ARE-luciferase reporter (MCF7-derived line), luminescence, 24 h | 410,000 tested, 0.31% active; note: potency is the fitted concentration of half-maximal effect; % of control where 0% means no effect; nearly all actives have a fitted effect of over 65% in size
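Each well held 1000 AREc32 cells, which were incubated with compound for 24 hr at 37 deg C after overnight attachment, and ARE reporter activity was quantified by firefly luciferase luminescence.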
ELG1 DNA repair: ELG1-dependent DNA repair inhibition; HEK293T ELG1-luciferase reporter, luminescence, 16 h; DNA damage induced by 5-fluorouridine; Potency, µM (highest dose often 46.1 µM), for the others: at the top dose activity change, negative = inhibition, hits mostly inhibitors; 330,000 tested, 2.3% active; note: potency is the fitted concentration of half-maximal effect; % is set by controls: 0 for no effect and ±100 for the full control effect; nearly all actives have a fitted effect of over 55% in size
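Overnight (16 hr) co-exposure of 2,000 cells/well to 5-fluorouridine and compound at 37 °C preceded detection. Luciferase was quantified via ONE-Glo luminescence; loss of signal denotes inhibition.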
IL-2 act: activators of IL-2 | AID 652025 | 360,000 tested, 0.065% active | IL-2 activation reporter assay, cell-based qHTS; stimulated with anti-CD3/CD4/CD28 beads; in transgenic mouse T cells | activation, % (series mostly up to about 46 µM); in the data active = activation above about 50%; inconclusive = mostly about 30% to 49%; note: 0% is about no effect
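Unstimulated transgenic mouse T cells; 60-min compound exposure; bead-based TCR/CD4/CD28 stimulation; 18 h culture, 37 degrees C; dual fluorescence (EGFP, DsRed) plate cytometry.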
Starred values were filed as active, the others as inactive; u = inconclusive; x = no result shown; [ ] = another dose, or the depositor's remark. An excerpt weighted towards active compounds, which were near 3.1% of everything screened. Unless noted, calls come from the whole dose curve; as a rule, active = well fitted curve in the direction sought with a large enough effect; inconclusive = small, poorly fitted or top-dose-only effect, or another doubt; inactive = no such curve, though single readings can be large; an effect the other way counts as inactive or inconclusive.

SMILES	BRCA1 expr up	Nrf2 activator	ELG1 DNA repair	IL-2 act
Cc1ccc(S(=O)(=O)N(C)CCCC(=O)N2CCN(c3ccccn3)CC2)cc1	-52.6%	2.5%	18.4µM*	-0.6
CC(C)OCCCNC(=O)c1c(N)n(Cc2cccs2)c2nc3ccccc3nc12	-63.3%	-3.7%	16.4µM*	-0.5
COc1cc([N+](=O)[O-])c2nc(C)ccc2c1[N+](=O)[O-]	-75.9%	17.8µM*	x	-0.4
CCOC(=O)C(=CNc1ccc(C(O)(C(=O)OCC)C(F)(F)F)cc1C)C(=O)OCC (stereo not given)	-31.6%	5.2%	18.4µM*	-0.9
O=C(Oc1ccc(Cl)c2ccccc12)N1CCCCC1	u	3.5%	u	-0.1
Cc1cc(=O)oc2cc(OCC(=O)N3CCN(Cc4ccccc4)CC3)ccc12	-12.2%	0.2%	-11.6%	1.7
O=c1c2ccccc2nc(/C=C/c2ccccc2F)n1-c1ccccc1O	-28.5%	u	u	-1.4
CC(C)CNC(=O)c1c(N)n(Cc2ccco2)c2nc3ccccc3nc12	-20.1%	4.9%	25.9µM*	1.5
ClCCN(CCCl)c1ccc(/C=C/c2sc3ccccc3[n+]2CCCCI)cc1	16.8%	x	x	x
C=C(C=O)CC1CC(O)[C@]2(C)OC3C[C@@H]4OC5C[C@]6(C)O[C@]7(C)CCC8OC9C[C@]%10(C)OC(/C(C)=C\CO)C(O)CC%10OC9CC(C)C8OC7CC6O[C@]5(C)C/C=C\C4OC3CC2O1 (stereo not given in full)	-9.9%	2.3%	19.7%	7.1
C[C@H](CO)N1C[C@H](C)[C@@H](CN(C)C(=O)NC2CCCCC2)Oc2c(NC(=O)Nc3ccc4c(c3)OCO4)cccc2C1=O	-2.5%	3.6%	14.6µM*	-0.7
Cc1cc(S(=O)(=O)NC(C)C)ccc1OCC(=O)N1CCN(Cc2ccc3c(c2)OCO3)CC1	-78.1%	3.3%	-25.9%	-1.9
Cc1cc(=O)oc2cc(OCC(=O)N3CCN(Cc4ccc5c(c4)OCO5)CC3)ccc12	2.8%	0.1%	6.51µM*	-0.6
COc1cc([C@@H]2c3cc4c(cc3C[C@H]3COC(=O)[C@@H]32)OCO4)cc(OC)c1O	-51.4%	x	x	x
O=P(O)(O)c1ccccc1OCCOCCOCCOCCOc1ccccc1P(=O)(O)O	100.1%	2.6%	u	0.3
Cc1ccc(CNC(=O)CCCn2c(=O)c3sccc3n(CC(=O)Nc3c(C)cccc3C)c2=O)cc1	x	3.6%	x	x
COCCCNC(=O)c1c(N)n(Cc2ccco2)c2nc3ccccc3nc12	-28.7%	3.7%	u	0.0
CC(C)CC(NS(=O)(=O)c1ccc2c(c1)oc(=O)n2C)C(=O)N1CC=C(c2ccccc2)CC1 (stereo not given)	-6.4%	-0.5%	u	2.0
C=CCn1c(O)c(C(C)=NCCC(c2ccccc2)c2ccccc2)c(=O)[nH]c1=O	-57.0%	-0.9%	7.31µM*	-0.4
O=c1c2ccccc2nc(/C=C/c2ccccc2O)n1-c1ccccc1O	x	x	23.1µM*	x
CC(C)NS(=O)(=O)c1ccc(OCC(=O)N2CCN(Cc3ccc4c(c3)OCO4)CC2)c(Cl)c1	-58.2%	2.5%	11.6µM*	-2.1
O=C(Oc1ccc2ccccc2c1Cl)N1CCCC1	4.47µM*	0.0%	u	-3.0
CN(c1ccc(OCC(=O)N2CCN(C/C=C/c3ccccc3)CC2)cc1)S(=O)(=O)c1cccs1	-32.1%	2.1%	13µM*	-5.0
Cn1c(=O)n(C)c2cc(CNCCc3ccccc3)ccc21	x	3.6%	x	x
CCOP(=O)(OCC)c1nc(-c2ccc(F)cc2)oc1NCc1ccccc1	-63.6%	3.4%	u	-0.7
SMILES	BRCA1 expr up	Nrf2 activator	ELG1 DNA repair	IL-2 act
CC1(C)C[C@H]2C=C(C=O)[C@]3(C=O)C[C@]3(C)[C@H]2C1	-67.7%	9.0%	5.8µM*	-0.9
COCCOC(=O)c1c(N)n(Cc2ccc(OC)cc2)c2nc3ccccc3nc12	-34.3%	2.6%	14.6µM*	-2.6
CCN(CC)c1ccc(NC(=O)c2cccc(C)c2)cc1S(=O)(=O)Nc1ccccc1OC	-39.6%	-0.3%[9.22 µM]	u	1.6
C=C(C=O)C[C@@H]1C[C@H](O)C2OC3C[C@]4(C)OC5/C=C\CC6OC7C(CC=CCC6OC5CCCC4OC3CC2O1)OC1CC2OC3CC(=O)OC3C[C@@H](C)C[C@@]2(C)OC1C[C@@H]7C (stereo not given in full)	-23.4%	0.0%	4.11µM*	-0.7
CC[C@@]1(C(=O)OC)N[C@H](CN(C)C(=O)Nc2ccc(OC)cc2)[C@@H]2C(=O)N(Cc3ccccc3)C(=O)[C@@H]21	10µM*	4.6%	u	0.0
COc1cc(C(C)=O)ccc1OCc1cc(C(=O)N(C)CCC2CCCCO2)no1 (stereo not given)	3.55µM*	6.5%	u	0.9
CC1OC(O[C@H]2C[C@@H](O)[C@]3(CO)[C@H]4[C@H](O)C[C@]5(C)[C@@H](C6=CC(=O)OC6)CC[C@]5(O)[C@@H]4CC[C@]3(O)C2)C(O)C(O)C1O (stereo not given in full)	-3.8%	x	x	x
CC(C)NC(=O)C(C)N1CCN(S(=O)(=O)c2ccc3ccccc3c2)CC1 (stereo not given)	-7.5%	0.3%	u	-3.0
COCCNC(=O)c1c(N)n(CCC(C)C)c2nc3ccccc3nc12	-72.0%	6.5%	5.8µM*	0.0
O=C(CN1CCCC1)Nc1ccc(NC(=O)Nc2ccccc2)cc1	2.82µM*	-0.5%	u	0.1
CCN(CC)c1ccc(N=Cc2c(O)n(Cc3ccco3)c(=O)[nH]c2=O)cc1	-40.6%	3.1%	-2.2%	83.9*
C=Cc1cc(OC)c2c(c1)c(=O)oc1c2cc(OC)c2c(O)ccc(C3OC(C)C(O)C(C)(O)C3O)c21 (stereo not given)	-82.7%	-1.9%	x	-7.3
O=C(NCc1cccnc1)Nc1ccccc1Cl	6.3%	-0.2%	13.4%	-0.4
CCN(CC)S(=O)(=O)c1cc(NC(=O)C(C)N2CC=C(c3ccccc3)CC2)ccc1C (stereo not given)	-49.1%	2.6%	14.6µM*	-2.3
COP(=O)(OC)Oc1ccc(C(O)C(Cl)(Cl)Cl)cc1 (stereo not given)	-3.3%	2.7%	1.5%	-0.3
Cc1nc2cc(C(F)(F)F)ccc2n1C1CCN(Cc2nnnn2Cc2cccs2)CC1	-23.7%	0.0%	-12.0%	-4.0
COCCO[C@H]1CC[C@@]2(C)C(=CCC3C2CC[C@@]2(C)C3CC[C@]2(C)O)C1 (stereo not given in full)	-43.1%	-0.1%	18.3µM*	-0.9
O=C(C1CC(c2ccc(Cl)c(Cl)c2)=NO1)N1CCC2(CC1)OCCO2 (stereo not given)	8.91µM*	-0.1%	u	4.7
Cc1nc2cc(C(F)(F)F)ccc2n1C1CCN(Cc2nnnn2Cc2ccc3c(c2)OCO3)CC1	-55.5%	-0.6%	6.51µM*	-1.3
CC(C)OC(=O)c1c(N)n(Cc2ccco2)c2nc3ccccc3nc12	-24.0%	6.9%	8.4%	0.5
Cc1cc(C(=O)OCC(=O)NC(=O)c2cccn2C)c2ccccc2n1	-18.6%	0.4%	u	0.0
Nc1c(C(=O)Nc2ccc(OC(F)(F)F)cc2)sc2nc3c(cc12)N1CCC3CC1	x	0.6%	x	x
O=C(CSc1nnc(NC(=O)c2ccccc2F)s1)NCc1ccc(F)cc1	5.01µM*	20.5%	u	-3.1

Compound activity (PubChem)
